Measured values taken from the supplement of paper PMC9694430.
Structures can show the parent of a compound that is named as a salt.

What was measured:
Assay in all cases: thermal shift delta Tm vs DMSO control; higher = stronger stabilization (binding)
Settings in all cases: 12.5 µM; protein concentration 2 µM
[1] = test system: LOC_OS01G57100-cb003
Summary of the method: (§1)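 Thermal shift values come from differential scanning fluorimetry on purified rice kinase domains made in E. coli, with melting temperatures obtained from Boltzmann fits. Samples of 19.5 μl held 2 μM kinase, 100 mM potassium phosphate pH 7.5, 150 mM NaCl, 10% glycerol, 5 × SYPRO Orange and compound in DMSO, and were heated from 25°C to 95°C at 0.05°C/s. Each shift is a triplicate mean relative to the DMSO-only protein sample.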

[2] = test system: LOC_OS01G60330-cb001
Summary of the method: as §1

[3] = test system: LOC_OS01G60700-cb002
Summary of the method: as §1

[4] = test system: LOC_OS01G63280-cb003
Summary of the method: as §1

[5] = test system: LOC_OS01G67340-cb003
Summary of the method: as §1

[6] = test system: LOC_OS01G70970-cb002
Summary of the method: as §1

[7] = test system: LOC_OS02G07810-cb001
Summary of the method: as §1

[8] = test system: LOC_OS02G08530-cb003
Summary of the method: as §1

[9] = test system: LOC_OS02G14120-cb001
Summary of the method: as §1

[10] = test system: LOC_OS02G17970-cb001
Summary of the method: as §1

[11] = test system: LOC_OS02G45750-cb003
Summary of the method: as §1

[12] = test system: LOC_OS02G54510-cb004
Summary of the method: as §1

[13] = test system: LOC_OS03G04050-cb001
Summary of the method: as §1

[14] = test system: LOC_OS03G12390-cb001
Summary of the method: as §1

[15] = test system: LOC_OS03G27990-cb004
Summary of the method: as §1

[16] = test system: LOC_OS03G50450-cb001
Summary of the method: as §1

[17] = test system: LOC_OS03G50810-cb003
Summary of the method: as §1

[18] = test system: LOC_OS04G35114-cb001
Summary of the method: as §1

[19] = test system: T1, LOC_OS04G38480-cb003
T1 sequence (whole entry): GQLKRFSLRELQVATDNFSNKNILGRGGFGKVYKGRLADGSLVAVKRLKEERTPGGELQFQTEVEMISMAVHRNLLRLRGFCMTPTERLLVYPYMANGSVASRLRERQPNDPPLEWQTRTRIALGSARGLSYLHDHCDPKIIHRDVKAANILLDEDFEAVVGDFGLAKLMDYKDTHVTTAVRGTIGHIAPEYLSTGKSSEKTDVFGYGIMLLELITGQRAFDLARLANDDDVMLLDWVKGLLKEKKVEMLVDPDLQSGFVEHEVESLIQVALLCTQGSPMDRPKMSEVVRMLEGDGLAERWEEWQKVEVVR
Summary of the method: as §1

[20] = test system: T2, LOC_OS04G41100-cb001
T2 sequence (whole entry): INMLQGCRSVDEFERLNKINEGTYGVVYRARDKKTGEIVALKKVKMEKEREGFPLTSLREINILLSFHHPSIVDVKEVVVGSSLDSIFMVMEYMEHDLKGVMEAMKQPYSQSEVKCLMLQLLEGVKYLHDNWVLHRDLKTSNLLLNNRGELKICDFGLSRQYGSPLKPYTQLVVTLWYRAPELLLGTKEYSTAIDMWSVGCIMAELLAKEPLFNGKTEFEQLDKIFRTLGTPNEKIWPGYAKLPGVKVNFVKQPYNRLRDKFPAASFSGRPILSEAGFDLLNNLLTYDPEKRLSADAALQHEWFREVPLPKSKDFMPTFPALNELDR
Summary of the method: as §1
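Further: purified Escherichia coli-expressed rice kinase domain construct.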

Structure (SMILES)	thermal shift delta Tm [1]	thermal shift delta Tm [2]	thermal shift delta Tm [3]	thermal shift delta Tm [4]	thermal shift delta Tm [5]	thermal shift delta Tm [6]	thermal shift delta Tm [7]	thermal shift delta Tm [8]	thermal shift delta Tm [9]	thermal shift delta Tm [10]	thermal shift delta Tm [11]	thermal shift delta Tm [12]	thermal shift delta Tm [13]	thermal shift delta Tm [14]	thermal shift delta Tm [15]	thermal shift delta Tm [16]	thermal shift delta Tm [17]	thermal shift delta Tm [18]	thermal shift delta Tm [19]	thermal shift delta Tm [20]
Cc1cccc(CC(=O)N2CCc3c2ccc(-c2cn(C)c4ncnc(N)c24)c3F)n1	1.41 °C	0.28 °C	1.1 °C	5.6 °C	3.56 °C	0.24 °C	0.39 °C	0.71 °C	1.09 °C	1.12 °C	1.87 °C	0.61 °C	0.63 °C	0.44 °C	0.12 °C	0.29 °C	0.3 °C	0.7 °C	3.73 °C	0.27 °C
Cn1ncc(Cl)c1-c1cc(C(=O)N[C@H](CN)Cc2ccc(F)c(F)c2)oc1Cl	1.78 °C	0.8 °C	1.33 °C	0.28 °C	0.45 °C	0.03 °C	0.82 °C	0.49 °C	0.41 °C	1.67 °C	1.04 °C	-0.14 °C	0.46 °C	1.31 °C	0.14 °C	0.74 °C	0.51 °C	0.52 °C	1.58 °C	0.63 °C
CNC(=O)Nc1ccc(-c2nc(N3CC4CCC(C3)O4)c3cnn(C4CCC5(CC4)OCCO5)c3n2)cc1	2.76 °C	1.5 °C	0.99 °C	0.45 °C	0.98 °C	0.28 °C	1.7 °C	1.49 °C	1.03 °C	0.84 °C	0.68 °C	0.19 °C	0.28 °C	0.26 °C	0.16 °C	0.34 °C	-0.43 °C	0.16 °C	1.69 °C	0.57 °C
O=C(Nc1cnn2ccc(N3CCC[C@@H]3c3cc(F)ccc3F)nc12)N1CC[C@H](O)C1 [Larotrectinib (LOXO-101) sulfate]	1.19 °C	0.93 °C	0.28 °C	-0.24 °C	0.23 °C	0.22 °C	0.18 °C	0.6 °C	3.12 °C	0.72 °C	1.75 °C	0.37 °C	0.11 °C	-0.11 °C	0.01 °C	0.17 °C	0.5 °C	1.91 °C	1.2 °C	0.27 °C
COc1cc(Nc2ncc(F)c(Nc3ccc4c(n3)N(COP(=O)(O)O)C(=O)C(C)(C)O4)n2)cc(OC)c1OC [Fostamatinib (R788)]	4.42 °C	6.53 °C	0.92 °C	0.09 °C	1.18 °C	3.04 °C	0.54 °C	3.76 °C	11 °C	0.23 °C	4.51 °C	2.89 °C	0.44 °C	7.17 °C	2.16 °C	10.5 °C	3.97 °C	3.46 °C	4.1 °C	0.47 °C
CCCS(=O)(=O)Nc1ccc(F)c(C(=O)c2c[nH]c3ncc(Cl)cc23)c1F	0.54 °C	2.26 °C	1.16 °C	5.8 °C	-0.05 °C	2.74 °C	1.49 °C	0.84 °C	1.51 °C	0.28 °C	1.97 °C	1.14 °C	0.77 °C	0.99 °C	0.46 °C	0.97 °C	0.43 °C	1.85 °C	0.12 °C	0.83 °C
